The results in this text go back to PubChem BioAssay (NCI).

Each structure is given as a SMILES string. The panel holds about 83,000 compounds, 20% with a hit somewhere; the sample as a whole holds those more often.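 Activity criterion: percent growth below 10, measured after cells in 96-well plates were exposed to a single compound concentration for 48 hours.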 Values without a mark were called inactive. The source made the active and inactive calls.

Test systems include NCI-H23 lung; NCI-H226 lung; NCI-H322M lung; HOP-62 NSCLC; NCI-H460 lung; HOP-92 NSCLC; NCI-H522 lung; A549/ATCC NSCLC; 786-0 renal; COLO 205 colon; DU-145 prostate; MALME-3M melanoma; MDA-MB-231 breast; RXF 393 renal; SF-268 CNS; SF-295 CNS; SF-539 CNS; UACC-257 melanoma; M14 melanoma; K-562 leukemia.
Common to all, as to experiment: NCI-60 one-dose screen, 48 h (100 = growth as untreated, 0 = no growth, -100 = all killed)
Holding throughout (details): 10 µM unless noted

Regarding `CC(=O)Oc1cccc(S(=O)(=O)n2cc(C(=O)C(=O)Nc3ccncc3)c3ccccc32)c1`, the growth with NCI-H23 lung was 62.6%; with NCI-H226 lung it was 73.6%; in the test on NCI-H322M lung, 92.3%; in the test with HOP-62 NSCLC, 87.2%; in the test on NCI-H460 lung, 82.1%; in the test with HOP-92 NSCLC, 70.5%. In addition, the growth in the test on NCI-H522 lung is 63.9%; in the test with A549/ATCC NSCLC, 72.7%; with 786-0 renal, 91.2%; in the test with COLO 205 colon it was 100%; in the test on DU-145 prostate it was 104%; in the test with MALME-3M melanoma, 90.4%. Also, the growth with MDA-MB-231 breast was 66.1%; in the test on RXF 393 renal it was 90.8%; in the test on SF-268 CNS it was 103%; in the test with SF-295 CNS, 58.5%; with SF-539 CNS, 86.7%; in the test on UACC-257 melanoma it was 93.9%. For the same compound, the growth in the test on M14 melanoma was 102%.

Take `COc1ccc(-c2c(N)n[nH]c2-c2cc(OC)c3c(c2)OCCO3)cc1`: the growth in the test with NCI-H23 lung is 87.6%; with NCI-H226 lung it was 93.3%; in the test on NCI-H322M lung, 107%; in the test with HOP-62 NSCLC, 78.3%; in the test on NCI-H460 lung, 83%; with HOP-92 NSCLC, 87.6%. The growth with NCI-H522 lung was 12.5%; in the test with A549/ATCC NSCLC, 56%; in the test with 786-0 renal, 88.9%; with COLO 205 colon it was 66.8%; with DU-145 prostate it was 96.1%; with K-562 leukemia, 12.1%. Moreover, the growth is 39.3% in the test on MALME-3M melanoma; 87.7% with MDA-MB-231 breast; 74% in the test on RXF 393 renal; 79.9% in the test on SF-268 CNS; 88.1% in the test with UACC-257 melanoma; 65.2% in the test on M14 melanoma.

As to `Nc1cc2c([nH]c[n+]2CC#CCCl)c(SCC#CCCl)n1`, the growth in the test with NCI-H23 lung is -72.2% (active); in the test with NCI-H226 lung, -42.5% (active); in the test with NCI-H322M lung it was -66.6% (active); in the test on HOP-62 NSCLC it was -62.8% (active); in the test with NCI-H460 lung, -7.39% (active); in the test with HOP-92 NSCLC it was -39.7% (active). Moreover, the growth in the test on NCI-H522 lung was -90.7% (active); with A549/ATCC NSCLC it was -7.51% (active); in the test on 786-0 renal it was -86.5% (active); with COLO 205 colon it was -48.5% (active); with DU-145 prostate it was -5.81% (active); with K-562 leukemia, 5.47% (active). Besides, the growth in the test with MALME-3M melanoma was -46.4% (active); in the test with MDA-MB-231 breast, -50.2% (active); in the test with RXF 393 renal it was -90.5% (active); in the test on SF-268 CNS, -9.39% (active); in the test with SF-539 CNS, -75.3% (active); in the test on UACC-257 melanoma, -59.5% (active). For the same compound, the growth with M14 melanoma is -90.9% (active).

With `COc1cc(NCCCCCN)c2ncccc2c1`, the growth with NCI-H23 lung was 100%; in the test with NCI-H226 lung, 112%; with NCI-H322M lung, 122%; with HOP-62 NSCLC, 102%; in the test on NCI-H460 lung, 117%; in the test with HOP-92 NSCLC it was 117%. Moreover, the growth in the test on NCI-H522 lung was 137%; in the test on A549/ATCC NSCLC, 105%; in the test on 786-0 renal it was 119%; in the test on COLO 205 colon, 119%; with DU-145 prostate, 119%; in the test with K-562 leukemia, 102%. Moreover, the growth is 99% in the test on MALME-3M melanoma; 129% with RXF 393 renal; 106% with SF-268 CNS; 112% with SF-295 CNS; 107% in the test on UACC-257 melanoma; 96.8% in the test on M14 melanoma.

For the compound `C=COC(=O)CCCCCCCCC`, the growth in the test with NCI-H23 lung was 108%; with NCI-H226 lung it was 107%; with NCI-H322M lung, 102%; with HOP-62 NSCLC, 120%; in the test with NCI-H460 lung it was 106%; in the test on HOP-92 NSCLC, 99%. Moreover, the growth was 85.9% with NCI-H522 lung; 108% in the test on A549/ATCC NSCLC; 102% in the test on 786-0 renal; 111% in the test on COLO 205 colon; 114% in the test with DU-145 prostate; 104% in the test on MALME-3M melanoma. Further, the growth in the test with MDA-MB-231 breast is 102%; in the test on RXF 393 renal, 106%; in the test on SF-268 CNS it was 101%; with SF-295 CNS it was 115%; in the test on SF-539 CNS, 113%; in the test with UACC-257 melanoma it was 107%. In addition, the growth with M14 melanoma is 108%.

On to `O=C(/C=C/c1ccccc1)c1cccc(O)c1`, for which the growth was 96.7% in the test on NCI-H23 lung; 109% in the test with NCI-H226 lung; 113% in the test on NCI-H322M lung; 103% in the test with HOP-62 NSCLC; 110% in the test with NCI-H460 lung; 82.8% in the test on HOP-92 NSCLC. In addition, the growth in the test with NCI-H522 lung is 116%; in the test on A549/ATCC NSCLC it was 86%; in the test on 786-0 renal, 94.2%; with COLO 205 colon, 107%; in the test with DU-145 prostate, 56.4%; in the test on K-562 leukemia, 51.3%. Further, the growth with MALME-3M melanoma is 101%; in the test with RXF 393 renal, 107%; in the test with SF-268 CNS it was 85%; in the test with SF-295 CNS it was 96.8%; in the test on UACC-257 melanoma it was 99.5%; in the test with M14 melanoma, 68.1%.

For `CCC(=O)OC1=CN2C(=NC(c3ccc(N)cc3)=CC2c2cc(OC)c(OC)c(OC)c2)S1` (centres undefined), the growth is 84.8% in the test with NCI-H23 lung; 75% in the test on NCI-H226 lung; 63% in the test with NCI-H322M lung; 48.1% in the test with HOP-62 NSCLC; 16.7% in the test with NCI-H460 lung; 48.4% in the test on HOP-92 NSCLC. Moreover, the growth in the test on NCI-H522 lung is 40.6%; in the test on A549/ATCC NSCLC it was 39.2%; in the test with 786-0 renal it was 72.1%; in the test with COLO 205 colon it was 47%; in the test with DU-145 prostate, -16.6% (active); with K-562 leukemia, 6.1% (active). Also, the growth with MALME-3M melanoma was 63.7%; in the test on MDA-MB-231 breast it was 67.1%; with RXF 393 renal, 35.1%; in the test on SF-268 CNS, 60.8%; in the test on SF-539 CNS, 43.8%; with UACC-257 melanoma, 37.1%. For the same compound, the growth in the test with M14 melanoma was 52.5%.

In the case of `Cc1ccc(-c2nc(C(Cl)Cl)n3nc(-c4ccccc4)cc3n2)cc1`, the growth with NCI-H23 lung is 47.3%; in the test with NCI-H226 lung, 88%; in the test with NCI-H322M lung, 83.3%; with HOP-62 NSCLC it was 3.61% (active); with NCI-H460 lung it was 15.5%; in the test on HOP-92 NSCLC, -8.47% (active). For the same compound, the growth was 100% with NCI-H522 lung; 12% in the test with A549/ATCC NSCLC; 17.8% in the test with 786-0 renal; 6.05% (active) with COLO 205 colon; -9.74% (active) in the test on DU-145 prostate; 21.2% in the test on K-562 leukemia. The growth was 74.7% in the test with MALME-3M melanoma; 11.5% in the test with MDA-MB-231 breast; 8.85% (active) with SF-268 CNS; 66.2% in the test on SF-295 CNS; 29.8% in the test on SF-539 CNS; 94.1% in the test on UACC-257 melanoma. Further, the growth in the test with M14 melanoma is 95.7%.
